Tg IFNy HTS = inhibitors of Toxoplasma gondii growth with IFN-gamma; 3.8% of 69,000 active; AID 1259416; activity change, negative = inhibition, % (concentration not given with the values); Toxoplasma gondii growth in IFN-gamma-treated host cells; stronger effect = lower value; in the data active = activity change below about -70%, passing the limit was not always enough;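 also: host cells are HeLa cells infected with Toxoplasma gondii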
Numbers stand for hits; i = inactive. This is one part of a sample in which hits are shown more often than they occur.

SMILES	Tg IFNy HTS
C[C@H](CO)N1C[C@H](C)[C@@H](CN(C)C(=O)C2CCCCC2)OCCCC[C@H](C)Oc2ccc(NS(=O)(=O)c3ccccc3)cc2C1=O	-78
CCn1cc(Cn2cnc(-c3ccccc3)c2/C(C)=C/c2ccco2)cn1	i
COc1ccc(Cl)cc1C(=O)NCCc1sc(-c2cccc(F)c2)nc1C	i
CC1CCN(S(=O)(=O)c2ccc3c(ccc(=O)n3CC(=O)NCCC3=CCCCC3)c2)CC1	-77
CCOc1ccc(-c2nc(Cn3nnc(C(=O)Nc4ccccc4)c3C)c(C)o2)cc1	i
O=c1[nH]c(=O)n([C@H]2C[C@H](O)[C@@H](CO)O2)cc1F	-94
Cc1ccc(NC(=O)c2ccoc2)cc1NCC#N	i
CC(=O)Nc1ccc(S(=O)(=O)NCc2nc(-c3ccccc3)oc2C)cc1	i
CCc1ccccc1NC(=O)c1nnn(Cc2nc(-c3ccccc3)oc2C)c1C	i
Cc1ccc(-n2c(SCc3nc(-c4cccc(C)c4)oc3C)nc3c(=O)[nH]cnc32)cc1	i
Cc1ccsc1CN(C)c1nc(-c2cccnc2)nc2c1cnn2C	-74
COc1ccc(C(=O)Nc2cccc(-c3nc4ccccc4[nH]3)c2)cc1	i
COc1cccc2c1C(=O)c1c(O)c3c(c(O)c1C2=O)C[C@@](O)(C(C)=O)C[C@@H]3OC1CC(N)C(O)C(C)O1 (stereo not given in full)	-75.4
CCC1=NC2(CCC(C(=O)Nc3cccnc3)CC2)C(=O)N1CCOC (stereo not given)	i
CCOc1cc(C(=O)Nc2ccc3c(c2)CCC(=O)N3)cc(OCC)c1OCC	i
COC(=O)c1c(NCC(C)O)c2cc(F)ccc2[nH]c1=O (stereo not given)	i
COC(=O)[C@@H]1C[C@@H](NC(=O)c2c(-n3cccc3)sc(C)c2C)CN1C	i
Cn1cc(N2CCC3(CCN(Cc4ccc(F)cc4)CC3)C2=O)cn1	i
CC(C)C(=O)c1cc(-c2cnc(-c3ccnn3C)nc2)cn1CC1CC1	i
COc1ccc(-c2nc(CCNC(=O)c3ccc(OC)cc3OC)cs2)cc1	i
CCCCOc1ccc(C(=O)NCCc2csc(-c3ccc(Cl)cc3)n2)cc1	i
OC1(C(F)(F)F)CC(/C=C/c2ccc3c(c2)OCO3)=NN1 (stereo not given)	-86
CCOc1ccc(-c2nc3c(s2)CN(S(=O)(=O)c2ccccc2C)CC3)cc1	-94
Cc1nn(-c2ccc(F)cc2)c(C)c1CNC(=O)C(C)n1c(C)nc2ccccc21 (stereo not given)	i
CCOc1ccc(NC(=O)C2=C(C)C(=O)OC23CCN(Cc2ccccc2)CC3)cc1	i
SMILES	Tg IFNy HTS
Cc1ccc(-c2nc(CN3CCN(C(=O)NC4CCCCC4)CC3)c(C)o2)cc1	i
COc1cccc(NC2COC3(CCN(Cc4ccc(F)cc4)CC3)C2)c1 (stereo not given)	i
O=C(c1ccc(F)cc1)c1cc2cc(Br)cc(Br)c2o1	i
COc1ccc(-c2nc(C)c(CCNC(=O)c3ccc(C)cc3)s2)cc1	i
CC1CCc2cc(F)ccc2N1C(=O)c1cc2cccnc2n(Cc2ccccc2F)c1=O (stereo not given)	i
O=C(CN1C(=O)CCc2cc(S(=O)(=O)N3CCCC3)ccc21)NC1CCCCC1	i
CN(CC(=O)Nc1ccc2c(c1)OCO2)Cc1ccccc1	i
CC(C)n1nc(CNc2ncccn2)c2c1CN(C(=O)N(C)C)CC2	-76
O=S(=O)(Nc1ccc(Oc2ncnc3cc(Cl)ccc23)nc1)c1cccs1	i
OCC1CCN(Cc2cc3n(n2)CCCNC3)CC1	i
C=C1/C(=C\C=C2/CCC[C@]3(C)[C@@H]([C@H](C)/C=C/C=C/C(O)(CC)CC)CC[C@@H]23)C[C@@H](O)C[C@@H]1O	i
CC(/C=C1\SC(=O)N(CCCC(=O)O)C1=O)=C\c1ccccc1	-82
CC(C)c1ccc(CN2CCCC(O)(CN3CCCNC(=O)C3)C2=O)cc1 (stereo not given)	i
CN1CCN(c2cccc(Nc3nc4c(-c5ccc(S(C)(=O)=O)cc5)cccn4n3)c2)CC1	i
FC(F)(F)c1cccc(NC(=S)Nc2cccc(C(F)(F)F)c2)c1	i
CN1CCN(C2Cc3ccccc3Sc3ccc(Cl)cc32)CC1 (stereo not given)	-82
Cc1ccc(CNC(=O)c2c(O)c3ccccc3[nH]c2=O)o1	i
Cc1csc(NC(=O)c2ccc(S(=O)(=O)NCc3cccnc3)cc2)n1	i
CCN1C(=O)CCc2cc(NS(=O)(=O)c3ccccc3C(=O)OC)ccc21	i
CCN(CC)C(=O)c1sc(NC(=O)c2c(OC)cccc2OC)c(C#N)c1C	-83
Clc1ccc(NCn2nnc3ccccc32)nc1	i
Cc1cc2c(cc1-c1nccn1CCc1nc(-c3cccnc3)no1)OCO2	i
OC(c1ccccc1)(c1ccccc1)C1CCN(C(=S)Nc2ccc(Cl)cc2)CC1	i
O=C(O)c1ccc2cc(-c3ccc(O)c(C45CC6CC(CC(C6)C4)C5)c3)ccc2c1	-74.3
COC(=O)CN1C(=O)N(CCc2ccccc2)C2(CCN(Cc3ccncc3)CC2)C1=O	i
SMILES	Tg IFNy HTS
Cc1cc(C2CCC2)nc(N(C)Cc2cnccn2)n1	i
COCCOc1cc(CNc2nc(C)n(C)n2)ccc1OC	i
CCCc1c(C(=O)OCC)cnn1-c1ncc(C(=O)OC)c(C(F)(F)F)n1	i
COc1ccc(NC2CCCN(C(=O)c3cnc(C(C)C)nc3C)C2)cc1 (stereo not given)	i
Cc1cc(-c2c(-c3ccccc3)ncn2Cc2noc(C3CCCC3)n2)n[nH]1	i
C#CCN1C(C)=C(C(=O)OC)C(c2cccc([N+](=O)[O-])c2)C(C(=O)OCC)=C1C (stereo not given)	i
Cc1oc(-c2cccc(C(F)(F)F)c2)nc1CN1CCCC(C(N)=O)C1 (stereo not given)	i
COc1cc(NC(=O)Nc2ccc(OC(F)(F)F)cc2)cc(C(F)(F)F)c1	-95.9
O=C(Cn1ncc2c(N3CCN(c4ccccn4)CC3)ncnc21)Nc1ccc(F)cc1F	i
O=C1NCCN2CCN(C(=O)c3ccccc3-c3ncn[nH]3)CC12 (stereo not given)	i
Cc1ccc(C)c(C(=O)Nc2ccc(-c3nc(Cn4cccn4)c(C)o3)cc2)c1	i
CCn1c(CNC(=O)Cn2c(C(F)(F)F)nc3ccccc32)nc2ccccc21	i
CCOc1ccccc1C(=O)Nc1ccc(-c2nc(Cn3nc(C)cc3C)c(C)o2)cc1	i
Cc1cc(OC(=O)c2c(-c3c(Cl)cccc3Cl)noc2C)n(-c2ccccc2)n1	i
Cc1ccc(NCN2C(=O)CSC2=O)c(C)c1	-87.7
Cc1ccoc1C(=O)NCCNc1cccnc1	i
CCc1cnc(N2[C@H](C#N)[C@@H](c3ccc(C#Cc4ccccc4F)cc3)[C@H]2CO)s1	-75
CC1CCCc2c1nc(N)c(C#N)c2-c1ccccc1 (stereo not given)	i
Cc1oc(-c2ccccc2)nc1Cn1nnc(-c2nc(-c3ccc(OC(C)C)cc3)no2)c1C	-80
O=C1CCc2cc(NC(=O)C(F)(F)F)ccc2N1	i
CCc1ccc(CNC(=O)c2c(O)c3cccnc3n(-c3cccc(F)c3)c2=O)cc1	i
COc1ccc(-c2nc(NCCc3ccccc3)c3ccccc3n2)cc1	i
NC1CC(=O)N(CCc2cccc(Cl)c2)C1 (stereo not given)	i
CSc1ccc(CNc2nc(-c3nnc(-c4ccc(F)cc4)o3)nc3ccccc23)cc1	i
CC1=C(C(=O)Nc2ccc(Cl)cc2)C2(CCN(Cc3ccccc3)CC2)OC1=O	i
Cc1ccc(C(C)NC(=O)CNCCN(C)S(C)(=O)=O)cc1 (stereo not given)	i
O=C1CC2(CCN(C(=O)CCSCc3ccc(F)cc3)CC2)CN1	i
COc1ccccc1CN1CCc2cnn(C)c2C1COCC1CC1 (stereo not given)	i

Source: PubChem BioAssay (Broad Institute)
